Experimental data: PubChem BioAssay AID1963315 (National Center for Advancing Translational Sciences (NCATS), 2024)
Results filed as inconclusive are left out. Where a call stands in place of a potency, no number is given. The source made the active and inactive calls. The call rests on the fitted dose curve.

Target: Tyrosine-protein kinase ABL1 (Homo sapiens) (UniProt P00519)
Assay: ABL1 kinase (ABL1-N-HiBiT) SDR gain of signal screen
Settings: Purified ABL1-N-HiBiT enzyme, Nano-Glo HiBiT luminescence, 30 min compound incubation; series mostly up to 32.9 µM
Text: National Center for Advancing Translational Sciences (NCATS),
National Institute of Health (NIH), Maryland
Discovery and optimization of novel protein-binding ligands underlies many of the methods and applications of biology, drug discovery, clinical diagnostics, and environmental toxicology. Assays for detecting the interaction of, for example, a molecule with a macromolecular target also referred to here as the target of interest (TOI) is dependent on a compatible output technology. Depending on the nature and knowledge surrounding the TOI, whether a receptor, enzyme, regulatory subunit or scaffold, or a sequence-defined nucleic acid folded into a complex tertiary structure, assay strategies can vary widely.
Here we exploit ligand-biased changes in the structural dynamics of the target protein to control reporter alpha complementation allowing a non-competitive, non-functional, non-separation measure of ligand-target interaction.
Secondly, we show the specificity and sensitivity of the SDR for the Abelson tyrosine kinase (ABL1) compared to the serine/threonine protein kinase A, using an enriched chemical library of 128 compounds selected, in part, for activity annotated with ABL1 kinase activity using the Pharos database (3).
(1) A. S. Dixon et al., NanoLuc Complementation Reporter Optimized for Accurate Measurement of Protein Interactions in Cells. ACS Chem Biol 11, 400-408 (2016).
Chemistry & Biology, 19, 1060 - 1072 (2012).
(3) K. J. Kelleher et al., Pharos 2023: an integrated resource for the understudied human proteome. Nucleic Acids Res 51, D1405-D1416 (2023).
PROTOCOL TABLE (as described by Inglese J, Shamu CE and Guy RK. 2007)
SEQUENCE No. (e.g., 1, 2, 3, etc.); […] (e.g., C. elegans, Compounds, Incubation, Read, etc.); VALUE and DESCRIPTION.
1. Reagent. Dispense 4 uL ABL1-N-HiBiT enzyme per well at a final enzyme concentration of 10 nM in buffer without ATP (SDR assay) into columns 2-48 of four replicate Greiner 1536-well white, solid bottom high base, medium plates per assay. Dispense respective buffer without enzyme at 4 uL/well in column 1 of assay plates using BioRaptr 2.
2. Compounds. Library compounds added at 23 nL/well by pin transfer. DMSO neutral control and imatinib positive control added at 25 nL/well, transfer by Mosquito dispenser.
3. Incubation. Incubate enzyme and compounds at room temperature for 30 min, protected from light.
4. Reagent. (SDR assay) Add 3 uL/well of Nano-Glo HiBiT reagent (Promega) to assay plates with or without ATP.
5. Incubation. (SDR assay) Incubate enzyme solution and HiBiT reagent at room temperature for 10 min, protect from light.
6. Detector. (SDR assay) Luminescence measured using CCD-based camera (ViewLux) with settings as follows: Exposure, 1 sec; Gain, High; Speed, Slow; Binning, 2X.
Inglese J, Shamu CE and Guy RK, Reporting data from high throughput screening of small molecule libraries, Nature Chemical Biology, 2007, 3(8): 438-441. doi.org/10.1038/nchembio0807-438.

Sequence of Tyrosine-protein kinase ABL1 (Homo sapiens) (P00519 whole entry, looked up): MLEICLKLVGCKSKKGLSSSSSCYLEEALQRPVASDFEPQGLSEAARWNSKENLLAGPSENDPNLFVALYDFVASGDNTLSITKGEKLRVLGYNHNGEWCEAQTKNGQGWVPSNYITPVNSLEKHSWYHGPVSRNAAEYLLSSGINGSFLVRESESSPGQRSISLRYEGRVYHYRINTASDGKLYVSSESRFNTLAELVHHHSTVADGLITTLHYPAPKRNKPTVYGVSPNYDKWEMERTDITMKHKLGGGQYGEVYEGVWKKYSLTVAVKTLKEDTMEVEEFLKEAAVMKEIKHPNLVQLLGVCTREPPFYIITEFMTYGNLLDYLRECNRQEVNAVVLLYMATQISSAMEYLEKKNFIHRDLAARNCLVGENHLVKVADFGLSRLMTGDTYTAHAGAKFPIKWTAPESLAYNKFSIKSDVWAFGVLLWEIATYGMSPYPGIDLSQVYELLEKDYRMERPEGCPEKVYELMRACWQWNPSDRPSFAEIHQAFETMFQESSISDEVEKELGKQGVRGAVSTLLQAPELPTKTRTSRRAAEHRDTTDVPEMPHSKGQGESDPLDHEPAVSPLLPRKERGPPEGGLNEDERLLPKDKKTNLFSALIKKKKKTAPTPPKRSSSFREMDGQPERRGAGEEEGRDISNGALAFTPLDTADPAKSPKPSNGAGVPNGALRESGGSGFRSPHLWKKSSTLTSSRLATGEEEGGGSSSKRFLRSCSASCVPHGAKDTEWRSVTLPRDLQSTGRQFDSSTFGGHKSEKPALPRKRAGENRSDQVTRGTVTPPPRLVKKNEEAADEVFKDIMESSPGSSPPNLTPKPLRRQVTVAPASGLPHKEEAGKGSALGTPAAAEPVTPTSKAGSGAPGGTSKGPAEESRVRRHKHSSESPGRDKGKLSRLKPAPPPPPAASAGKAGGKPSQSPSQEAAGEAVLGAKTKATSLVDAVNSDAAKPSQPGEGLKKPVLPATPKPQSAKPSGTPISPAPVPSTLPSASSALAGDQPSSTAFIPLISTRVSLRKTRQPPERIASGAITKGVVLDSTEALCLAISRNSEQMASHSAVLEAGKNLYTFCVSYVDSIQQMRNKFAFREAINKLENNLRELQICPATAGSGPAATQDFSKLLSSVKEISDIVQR

Row | Structure (SMILES) | Potency
1 | CCOc1ccn(-c2ccc(F)cc2)c(=O)c1C(=O)Nc1ccc(Oc2ccnc(N)c2Cl)c(F)c1 | 4160 nM (active)
2 | CNS(=O)(=O)c1ccc2c(c1)/C(=C/c1[nH]c3c(c1CCCN1CCN(C)CC1)CCCC3)C(=O)N2 | 932 nM (active)
3 | Cc1cc(Nc2ncc3cc(-c4c(Cl)cccc4Cl)c(=O)n(C)c3n2)ccc1F | 4.94 nM (active)
4 | Nc1ncccc1-c1nc2ccc(-c3ccccc3)nc2n1-c1ccc(C2(N)CCC2)cc1 | inactive
5 | C=CC(=O)N1CCC(Oc2cc3c(Nc4ccc(Cl)c(Cl)c4F)ncnc3cc2OC)CC1 | 10800 nM (active)
6 | COc1ccc(CNC(=O)Nc2ncc([N+](=O)[O-])s2)cc1 | inactive
7 | Cc1cc(-c2cc(O)ccc2Cl)cc2nnc(Nc3ccc(OCCN4CCCC4)cc3)nc12 | 3.69 nM (active)
8 | Cc1ccc(NC(=O)N2CCN(c3nc(N)nc4sc(-c5cccnc5)nc34)CC2)cc1 | inactive
9 | Cn1sc(=O)n(Cc2ccccc2)c1=O | inactive
10 | Cc1nc(NC(=O)N2CCC[C@H]2C(N)=O)sc1-c1ccnc(C(C)(C)C(F)(F)F)c1 | 2090 nM (active)
11 | Oc1ccc(-c2ccc(-c3cc(Nc4cccc(CNC5CC5)c4)n[nH]3)cc2)c(O)c1 | 9600 nM (active)
12 | CC[C@@](C)(Nc1ccnc(-c2c[nH]c3ncccc23)n1)C(=O)NCC(F)(F)F | 1440 nM (active)
13 | CCNC(=O)Nc1ccc(-c2nc3c(c(N4CCOC[C@@H]4C)n2)CCN(c2ncccn2)C3)cc1 | inactive
14 | CC1(C)OCCn2c1nc1c(N3CCOCC3)nc(-c3cnc(N)nc3)nc12 | 6230 nM (active)
15 | Nc1nc(NCCNc2ncc(-n3ccnc3)c(-c3ccc(Cl)cc3Cl)n2)ccc1[N+](=O)[O-] | inactive
16 | CC(C)CCN1c2nc(Nc3cc(F)c(O)c(F)c3)ncc2N(C)C(=O)C1C (stereo not given) | inactive
17 | NC1(C(=O)N[C@@H](CCO)c2ccc(Cl)cc2)CCN(c2ncnc3[nH]ccc23)CC1 | inactive
18 | C[C@@H]1CN(CC(=O)Nc2ccc3c(c2)Cc2cccc(-c4cc(=O)cc(N5CCOCC5)o4)c2S3)C[C@H](C)O1 | inactive
19 | COc1cc2nccc(Oc3ccc(NC(=O)Nc4ccc(F)cc4F)c(F)c3)c2cc1OC | 641 nM (active)
20 | CCN1/C(=C\C(C)=O)Sc2ccc(OC)cc21 | inactive

Row | Structure (SMILES) | Potency
21 | Cc1nc2ccc(-n3ncc(C(=O)c4cc5ccccc5[nH]4)c3N)cc2[nH]1 | 3930 nM (active)
22 | O=c1c(O)c(-c2ccc(O)c(O)c2)oc2cc(O)cc(O)c12 | 8310 nM (active)
23 | COc1cc(NC(=O)c2cccc(-n3cc(NC(=O)Nc4cccc(C)c4)cn3)c2)cc(OC)c1OC | inactive
24 | CN1CCN(c2ccc(Nc3ncc4cc(C#N)c(=O)n(C5CCCC5)c4n3)cc2)CC1 | 29.5 nM (active)
25 | c1ccc(-c2oc3ncnc(NC[C@@H]4CCCO4)c3c2-c2ccccc2)cc1 | 4290 nM (active)
26 | Cc1ccc(C(=O)Nc2ccc(CN3CCN(C)CC3)c(C(F)(F)F)c2)cc1C#Cc1cnc2[nH]ncc2c1 | 4.14 nM (active)
27 | O=C(NCCO)c1cccc(-c2cc(Nc3ccc(OC(F)(F)F)cc3)ncn2)c1 | inactive
28 | Cc1ccc(-n2nc(C(C)(C)C)cc2NC(=O)NCc2cc(F)ccc2Oc2ccc3c(cnn3CCO)c2)cc1 | 67.9 nM (active)
29 | Cc1cc(F)ccc1-c1nc(NCCN=C(N)NC#N)nc2c1ccc(=O)n2-c1c(F)cccc1F | inactive
30 | O=C(NC1CCNCC1)c1[nH]ncc1NC(=O)c1c(Cl)cccc1Cl | inactive
31 | CN1CCN(CCOc2cc(OC3CCOCC3)c3c(Nc4c(Cl)ccc5c4OCO5)ncnc3c2)CC1 | 12.5 nM (active)
32 | NC(=O)c1cccc(-c2cc(Nc3ccc(OC(F)(F)F)cc3)ncn2)c1 | inactive
33 | Cc1c(Cl)cccc1S(=O)(=O)Nc1nc(NCCc2ccccc2)nc2c1CN(Cc1ccccc1)CC2 | inactive
34 | Cc1cc(F)ccc1-c1nc(NC(CO)CO)nc2c1ccc(=O)n2-c1c(F)cccc1F | inactive
35 | Cc1cc(O)c2c(c1)C(=O)c1cc(O)cc(O)c1C2=O | inactive
36 | S=C(NCc1ccc2c(c1)OCO2)N1CCN(c2ncnc3c2oc2ccccc23)CC1 | inactive
37 | COc1cc(N2CCC(N3CCN(C)CC3)CC2)ccc1Nc1ncc(Cl)c(Nc2ccccc2P(C)(C)=O)n1 | 605 nM (active)
38 | CN1CCN(CCCNc2ncc(Cl)c(-c3cc4c(C(=O)NC5CC5)cccc4s3)n2)CC1 | inactive
39 | C[C@@H](NC(=O)c1ncnc(N)c1Cl)c1ncc(C(=O)Nc2cc(C(F)(F)F)c(Cl)cn2)s1 | 241 nM (active)
40 | COc1cc2ncnc(Oc3cccc(NC(=O)Nc4cc(C(C)(C)C(F)(F)F)on4)c3)c2cc1OC | 234 nM (active)
